Most compounds without a hit are left out; they make up all but 3.7% or so of the library.
B2AR arrestin = recruits beta-arrestin to the human beta2-adrenergic receptor. P07550. beta-arrestin recruitment to beta2AR, cell-based reporter. Potency, µM (highest dose often 46.1 µM), for inactives: at the top dose activation, hits mostly activators. 0.02% of 330,000 active. AID 492947;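 further: potency means the concentration at half of the fitted maximal effect; 0% = DMSO controls and full agonism = EC100 isoproterenol or metaproterenol; nearly all actives have a fitted effect of over 65% in size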
DRD3 antagonist = antagonists of human D3 dopamine receptor; AID 652054; D3R cells, DiscoveRx beta-arrestin luminescence, antagonist mode; hits give low values; 2.5% of 360,000 active; max response, negative = inhibition, %; in the data active means max response below about -50%; inconclusive means no clear call, values can overlap the other calls; further: on the % scale 0 is the no-effect control and ±100 the full control effect
Target sequence (P35462 whole entry, looked up): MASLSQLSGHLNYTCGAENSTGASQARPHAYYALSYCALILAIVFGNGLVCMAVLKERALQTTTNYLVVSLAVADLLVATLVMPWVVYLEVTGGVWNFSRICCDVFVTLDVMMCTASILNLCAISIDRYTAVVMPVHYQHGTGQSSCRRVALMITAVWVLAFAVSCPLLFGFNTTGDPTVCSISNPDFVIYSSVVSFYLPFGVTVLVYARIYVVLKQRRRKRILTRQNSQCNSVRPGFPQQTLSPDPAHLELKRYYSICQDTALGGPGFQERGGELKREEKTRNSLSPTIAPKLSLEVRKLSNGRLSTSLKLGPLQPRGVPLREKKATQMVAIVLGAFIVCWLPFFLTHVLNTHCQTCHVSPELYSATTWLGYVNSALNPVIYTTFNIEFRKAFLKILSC
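Cells expressing the human receptor were seeded at 1500 cells/well, incubated overnight at 37 degrees C in 5% CO2, then exposed to library compounds with dopamine controls for 90 minutes at 37 degrees C before luminescent detection.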
RGS4 inhibitor = human RGS4 inhibition | 0.039% of 390,000 active | Transcreener GDP fluorescence polarization, RGS4-accelerated GTP hydrolysis | P49798 | Potency, µM (top dose mostly 114 µM), without a hit: at the highest dose activity change, negative = inhibition, actives largely listed as inhibitors | AID 504845; further: potency means the concentration at half of the fitted maximal effect; on the % scale 0 is the no-effect control and ±100 the full control effect; nearly all actives have a fitted effect of over 75% in size
Target sequence (P49798 whole entry, looked up): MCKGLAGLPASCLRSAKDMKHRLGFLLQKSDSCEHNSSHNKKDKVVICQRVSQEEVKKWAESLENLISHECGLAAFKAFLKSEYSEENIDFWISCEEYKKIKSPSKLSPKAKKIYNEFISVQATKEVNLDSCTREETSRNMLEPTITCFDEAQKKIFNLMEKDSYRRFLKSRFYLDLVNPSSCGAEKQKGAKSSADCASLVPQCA
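MLSMR compounds (23 nl, pin-transferred) preincubated 10 min at room temperature with a 500nM (2x) first reagent, then RGS4 at 900nM (2x) plus Transcreener GDP mix added; fluorescence polarization (620/688 nm) read before and after 90 min at 30 °C.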
BRCA1 expr up = activators of BRCA1 expression; MCF7-BRCA1-FFLuc reporter, luminescence, 48 h; response scale: scaled: vehicle 0%, 10 µM genistein 100%; Potency, µM (titrated, usually from 46.1 µM), without a hit: at the top dose activation, actives largely listed as activators; 1.1% of 380,000 active; AID 624202; further: potency means the concentration at half of the fitted maximal effect; nearly all actives have a fitted effect of over 80% in size
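Compounds are tested at multiple concentrations on MCF7 BRCA1-luciferase reporter cells seeded at 2000 per well; after 48 h, a single luminescence end-point is taken and curves fitted to the normalized data.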
PTHR1 agonist = PTHR1 (human) receptor agonism; HEK293 GP2 PTHR1 cells, GloSensor cAMP luminescence, 1 h; Q03431; 0.075% of 410,000 active; Potency, µM (highest dose often 115 µM), for the others: at the top dose activation, actives largely listed as activators; further: potency means the concentration at half of the fitted maximal effect; nearly all actives have a fitted effect of over 55% in size
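HEK-293-derived GP2 cells expressing PTHR1 and a GloSensor cAMP reporter, 3,000/well, plated overnight, given luciferin plus IBMX (each 0.5 mM as added) for 1 h at 37 °C, then compound for 1 h at 37 °C. Luminescence was read after 15 min at room temperature.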
DRD3 agonist = activates the human D3 dopamine receptor; D3R DiscoveRx beta-arrestin cells, luminescence, 90 min; max activation, %; 0.58% of 410,000 active; AID 652048; in the data active means max activation above about 30%; further: 0% is about no effect
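Agonist mode: compounds and dopamine controls were applied to plated cells for 90 min at 37 degrees C after an overnight attachment at 1500 cells/well. Luminescent read-out followed 30 - 60 minutes at room temperature with DiscoveRx detection reagent.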
* marks the source's active call; other numbers are inactive results; i = inactive; ? = inconclusive; / = no result given; [ ] = remark or other dose. Unless noted, the call rests on the fitted dose curve; in most records, active means well fitted curve in the direction sought with a large enough effect; inconclusive means small, poorly fitted or top-dose-only effect, or another doubt; inactive means no such curve, though single readings can be large; an effect the other way counts as inactive or inconclusive.

SMILES	B2AR arrestin	DRD3 antagonist	RGS4 inhibitor	BRCA1 expr up	PTHR1 agonist	DRD3 agonist
CCc1ccc(OC(=O)Nc2ccccc2)cc1	-1%	14	1%	2.8µM*	-24%	12
CCn1c(C)c(C)c2cc(C(=O)NCCc3cc(OC)c(OC)c(OC)c3)ccc21	/	/	-27%	/	i	2
CCC(C)C(=O)Nc1nnc(CCc2ccccc2)s1 (stereo not given)	-1%	15	?	40%	-4%	-3
COc1ccccc1C(CNC(=O)c1ccc(NS(=O)(=O)c2ccc3c(c2)OCCO3)cc1)N(C)C (stereo not given)	-1%	1	-10%	-22%	i	-10
CC(C)(C)c1ccc(S(=O)(=O)/C=C/C#N)cc1	/	/	2.1µM*	-63%	/	/
Cc1nc([N+](=O)[O-])c(Br)n1CC(=O)c1ccc(F)cc1	1%	?	7%	-45%	-19%	-1
Fc1ccc(OCCCCCN2CCCC2)cc1	0%	-17	2%	12%	?	-25
Cc1cc(NC(=O)CC2CCCC2)ccc1Br	1%	-25	-3%	8.9µM*	-24%	0
CCCCOc1ccc(NC(=O)CSc2nnnn2C)cc1	/	-113*	11%	64%	i	-5
O=Cc1c[nH]c2cccc(OCc3ccccc3)c12	0%	18	-4%	-27%	i	0
O=C(OCC(=O)N1CCN(c2ccccc2)CC1)c1cccc([N+](=O)[O-])c1	0%	-25	-25%	-11%	-7%	-6
S=C(Nc1ccc2c(c1)OCO2)NC1CCN(Cc2ccccc2)CC1	-1%	-65*	13%	-16%	i	-59
COc1ccc(C(=O)O)cc1S(N)(=O)=O	0%	-60*	-15%	4%	-11%	-12
O=C(c1cc(C2CCCCN2C(=O)CCCc2ccccc2)on1)N1CCOCC1 (stereo not given)	/	-51*	/	1%	-19%	-7
CCc1ccc(-c2csc(NC(=O)Oc3ccccc3)n2)cc1	-1%	24	-8%	7.9µM*	-24%	1
O=C(NCCN1CCC(n2c(=O)[nH]c3ccccc32)CC1)c1cccc(Cl)c1	/	-98*	/	1%	-31%	-12
O=C(CN1CCN(c2ccccn2)CC1)Nc1ccc(F)c(F)c1	0%	18	-7%[56.9 µM]	5%	i	22
COc1ccccc1-c1nc(C#N)c(N2CCc3ccccc3C2)o1	0%	11	-5%	8%	-14%[57.5 µM]	30
CCN1C(=O)[C@@H]2[C@@H]3CN(S(=O)(=O)c4ccc(C)cc4)[C@@H](c4ccccc4F)[C@@H]3C(=O)C[C@@H]2C1=O	/	0	/	-16%	-23%	-1
CC1=NN(C(N)=S)C(=O)C1N=Nc1cccc(C)c1 (stereo not given)	1.3µM*	-18	7%	11%	-15%	3
CN(CCOC(=O)c1ccccc1)Cc1ccccc1	0%	?	-7%	5%	i	-8
CCOC(=O)C1=C(CSc2nc3ccccc3s2)NC(=O)NC1c1cc(C)ccc1C (stereo not given)	0%	34	-17%	-53%	-33%[57.5 µM]	31*
Cc1nc(N2CCN(Cc3ccccc3)CC2)nc2c1C(=O)CC(C)C2 (stereo not given)	-1%	-60*	-14%	-36%	-12%[57.5 µM]	-1
Cc1cc(C)cc(NC(=O)Cn2cc(C(=O)c3ccccc3)c(=O)c3ccc(C)nc32)c1	/	/	-4%	/	?	-24
CCOC(=O)Cc1csc(N/N=C\c2ccccc2OC)n1	0%	-11	-8%	16%	-12%	0
SMILES	B2AR arrestin	DRD3 antagonist	RGS4 inhibitor	BRCA1 expr up	PTHR1 agonist	DRD3 agonist
Oc1ccc(/C=N/N2CCN(c3ccccn3)CC2)cc1	-1%	2	5%	64%	-11%	-9
Cc1cccnc1NC(=O)CCNS(=O)(=O)c1ccc2c(c1)c(=O)n(C)c(=O)n2C	1%	-5	21%	0%	-21%	-11
COC(=O)c1cccc2c1NC(=O)C2=O	0%	-75*	-27%	-46%	i	-14
Cc1cc(SCC(=O)c2ccccc2)nc(C)n1	1%	5	-24%	10µM*	-54%[57.5 µM]	6
COc1ccc(CC(=O)Nc2ccc(S(=O)(=O)N(C)C3CCN(C)CC3)cc2)cc1	0%	-3	-15%	-17%	0%	-21
O=C(NNC(=O)C1COc2ccccc2O1)c1ccccc1O (stereo not given)	0%	8	4%	-12%	-8%	32*
Cc1ccc(-n2c(SCC(=O)NCc3ccco3)nc3c([nH]c4ccccc43)c2=O)cc1	3%	-50*	-7%	-1%	-47%	0
O=C(c1cc(C2CCCCN2S(=O)(=O)c2cccs2)on1)N1CCOCC1 (stereo not given)	/	13	/	32%	i	2
COc1ccc(NC(=O)C2CCN(c3ccc(Sc4ccc(C)cc4)nn3)CC2)cc1	/	/	7%	8%	i	5
CCOC(=O)C1(C)/C(=N/Nc2ccccc2)C(=O)C(=O)N1c1ccccc1 (stereo not given)	0%	-58*	?	5%	-5%	-10
N#CC(=Cc1ccc(O)c(O)c1)C(=O)NCc1ccccc1	/	/	/	-4%	/	/
O=C(NC(c1ccccc1)c1ccsc1)C1CCN(Cc2ccc(Cl)c(Cl)c2)CC1 (stereo not given)	/	-61*	/	0%	-14%	-18
C(=C\c1ccccc1)/CN1CCN(Cc2ccc3c(c2)OCO3)CC1	-1%	-61*	14%	-2%	-10%	-12
Cc1ccc(Nc2c(-c3ccccn3)nc3ccc(C)cn23)cc1	0%	-78*	0%	-83%	-40%	-29
Cc1cc2[nH]cnc2c([N+](=O)[O-])c1C	0%	14	-15%	-6%	i	1
O=C1CCC[C@H]2c3[nH]c4ccccc4c3CCN12	/	-51*	18%	-4%	-14%	-22
CC(=O)NC(c1cccc([N+](=O)[O-])c1)c1c(OC(C)=O)ccc2ccccc12 (stereo not given)	/	-68*	-18%	-28%	i	-7
C[C@@H]1C=C[C@](Cc2ccccc2)(C(=O)O)N1C(=O)c1ccccc1	/	0	4%	-6%	20%	-11
CCCNC(=O)C1(C)CCN(Cc2ccc(OCc3ccccc3)cc2)C1 (stereo not given)	/	-27	/	25%	i	-15
CCOC(=O)N1CCN(Cc2cc(Cl)c3cccnc3c2O)CC1	53%	-55*	-16%	-94%	-5%	-11

Source: PubChem BioAssay (National Center for Advancing Translational Sciences (NCATS))
